Most compounds without a hit are left out; they make up all but 11% or so of the library.
BAZ2B inh: inhibitors of human BAZ2B bromodomain. AlphaScreen BAZ2B-H3K14Ac peptide displacement. 360,000 compounds, 4.4% hits. Potency, µM (top dose mostly 114 µM), inactives show at the highest dose activity change, negative = inhibition, usual class: inhibitors; also: % is scaled to controls: 0 for no effect and ±100 for the full control effect; nearly all actives have a fitted effect of over 60% in size
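AlphaScreen displacement: compounds (up to 110uM) incubated 30 min at room temperature with a preformed 50 nM BAZ2B/50 nM biotinylated H3K14Ac peptide complex in PBS pH 7.4 with Tween-20. Donor and acceptor beads at 10 ug/mL final added, 20 min light-protected before reading.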
HP1b binding inh: blocks HP1-beta chromodomain binding to methylated histone tails; 390,000 compounds, 0.56% hits; AlphaScreen HP1-beta / biotin-H3K9me3 peptide binding; Potency, µM (titrated, usually from 114 µM), for inactives: at the top dose activity change, negative = inhibition, most hits filed as inhibitors; AID 540317; also: nearly all actives have a fitted effect of over 70% in size
Target sequence (P83916 whole entry, looked up): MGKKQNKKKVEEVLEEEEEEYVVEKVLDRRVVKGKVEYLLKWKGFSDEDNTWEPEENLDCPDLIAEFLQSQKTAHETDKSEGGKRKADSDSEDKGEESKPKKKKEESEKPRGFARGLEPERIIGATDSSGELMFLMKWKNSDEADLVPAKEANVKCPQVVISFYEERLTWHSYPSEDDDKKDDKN
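AlphaScreen: HP1-beta (50 nM) preformed 30 min with biotin-H3(1-18)K9me3 peptide (50 nM) in PBS pH 7.4, 0.01% Tween-20. Compound added for 30 min at RT, then streptavidin donor/nickel chelate acceptor beads (10 ug/mL) for 30 min.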
JMJD2A Tudor: inhibitors of human JMJD2A Tudor domain. AlphaScreen JMJD2A-Tudor / H3K4me3 peptide binding. Potency, µM (titrated, usually from 114 µM), for inactives: top-dose activity change, negative = inhibition, actives largely listed as inhibitors. 390,000 compounds, 4.4% hits. AID 504339; also: % is scaled to controls: 0 for no effect and ±100 for the full control effect; nearly all actives have a fitted effect of over 50% in size
L3MBTL1 block: inhibitors of human L3MBTL1; AlphaScreen L3MBTL1–H3K9me1 peptide binding; 230,000 compounds, 0.66% hits; Q9Y468; Potency, µM (doses to about 57.1 µM), for inactives: top-dose activity, negative = inhibition, hits mostly inhibitors; also: % is scaled to controls: 0 for no effect and ±100 for the full control effect; nearly all actives have a fitted effect of over 60% in size
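AlphaScreen assay: L3MBTL1 (50 nM final) was preincubated 30 min at room temperature with biotinylated H3(1-15)K9me1 peptide (75 nM final), then 30 min with library compounds; streptavidin donor and nickel chelate acceptor beads (10 ug/mL final) added, 30 min dark.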
G9a block: inhibitors of human histone lysine methyltransferase G9a | Q96KQ7 | G9a H3K9 monomethylation, AlphaScreen, 2 h | Potency, µM (top dose mostly 102 µM), without a hit: at the top dose activity, negative = inhibition, most hits filed as inhibitors | 350,000 compounds, 8.8% hits; also: % is scaled to controls: 0 for no effect and ±100 for the full control effect; nearly all actives have a fitted effect of over 75% in size
Target sequence (Q96KQ7 913-1193 limits assumed): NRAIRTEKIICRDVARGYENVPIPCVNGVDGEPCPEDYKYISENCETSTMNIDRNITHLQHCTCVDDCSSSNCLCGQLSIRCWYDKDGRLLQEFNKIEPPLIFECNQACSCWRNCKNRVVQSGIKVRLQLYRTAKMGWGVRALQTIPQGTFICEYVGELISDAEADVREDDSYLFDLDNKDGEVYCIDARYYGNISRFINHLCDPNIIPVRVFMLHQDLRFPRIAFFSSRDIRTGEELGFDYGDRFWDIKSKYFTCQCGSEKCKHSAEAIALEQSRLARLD
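AlphaScreen read-out: biotin-H3K9 peptide (500 nM) methylation by 20 nM enzyme with 20 uM SAM, 2 h at room temperature after 15 min compound preincubation; anti-monomethyl H3K9 antibody plus donor/acceptor beads, 10 min dark.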
* = called active by the depositor; ? = inconclusive; · = no result shown; [ ] = another dose, or the depositor's remark. Calls follow the shape of the dose curve; as a rule, active = well fitted inhibition curve with a large enough effect; inconclusive = small, poorly fitted or top-dose-only effect; inactive = no such curve, though single readings can be large or run the other way. Potency is read from the fitted curve at half-maximal effect.

SMILES	BAZ2B inh	HP1b binding inh	JMJD2A Tudor	L3MBTL1 block	G9a block
CNC(C)C#Cc1ccc2c(=O)c3c(OC)cccc3oc2c1 (stereo unspecified)	-6%	·	·	7%	·
COC(C(=O)Nc1ccc(Cl)cc1C)c1ccccc1 (stereo unspecified)	-9%	29%	-15%[57.1 µM]	4%	8.9µM*
CCOc1cccc2sc(N(CCN(C)C)C(=O)c3ccc(Br)s3)nc12	-2%	39%	-6%	·	10%[59 µM]
O=C(NCc1cccs1)C1CCN(S(=O)(=O)c2ccccc2F)CC1	-6%	41%	-1%	5%	79µM*
Cc1ccccc1OCC(=O)N(Cc1ccc(C(C)C)cc1)C1CCS(=O)(=O)C1 (stereo unspecified)	-13%	32%	-15%	·	3%[59 µM]
Cc1ccc(NC(=S)NNC(=S)Nc2ccc(C)cc2)cc1	·	-12%	-29%	·	·
CN(C)S(=O)(=O)c1cccc(NC(=S)N2CCc3ccccc32)c1	·	14%	-26%	12%	-33%
CCCCCCCCCc1nc2sc3c(c2c(=O)n1NC(=O)c1ccccc1[N+](=O)[O-])CC(C)(C)OC3	-36%	-1%	?	-13%	71µM*
COCCNC(=S)N/N=C/c1ccccc1C(=O)O	?	17%	?	·	8.9µM*
Clc1ccccc1-c1nn2c(-c3ccncc3)nnc2s1	0%	?	?	5%	3.2µM*
O=C(CCc1cn(Cc2ccccc2F)c2ccccc12)NCc1ccc(Cl)cc1	-12%	34%	-5%	·	-8%[59 µM]
Cc1occc1-c1nnc(SCC(=O)NCC2CCCO2)n1C (stereo unspecified)	-3%	-6%	56µM*	7%	-10%[59 µM]
Cc1cccc(C)c1Nc1nnc(SCC(=O)c2ccc3c(c2)NC(=O)CO3)s1	-5%	22%	-17%	-5%	11µM*
Oc1ccc(-c2cn3c(n2)SCC3)cc1	-11%	1%	-28%	·	8.9µM*
CCOC(=O)C1=C(c2ccccc2)N=c2s/c(=C\c3ccco3)c(=O)n2C1c1cccs1 (stereo unspecified)	11µM*	-35%	25µM*	22%	?
COc1ccccc1CN1CCCC(C(=O)N(C)Cc2ccccc2)C1 (stereo unspecified)	0%	?	3.2µM*	-4%	?
O=C(CCC(=O)N1CCN(c2ccccc2F)CC1)N1CCN(c2ccc(F)cc2)CC1	-18%	-3%	5%[57.1 µM]	1%	10%
CCOc1cc(Br)cc(/C=N/NC(=O)c2cccnc2)c1O	28µM*	59%	40µM*	?	21%[59 µM]
COc1ccc(C(C(=O)NCc2ccccc2)N(C(=O)Cn2nnc3ccccc32)c2cccc(OC)c2)cc1 (stereo unspecified)	1%	23%	1%	·	1%[59 µM]
COC(=O)C(CC(=O)c1ccc(Br)cc1)n1ccnc1 (stereo unspecified)	50µM*	·	·	-14%	?
N=C1C(c2ccccc2)=C(O)CN1c1cccc(S(=O)(=O)N2CCOCC2)c1	-1%	10%	20µM*	2%	1%
N#CC1=C(N)OC2=C(C(=O)CCC2)C12CCC1(CC2)OCCO1	-36%	5%	-17%	-5%	79µM*
N#Cc1cc2c([nH]c1=O)CCCC2	-6%	48%	3%	·	-13%[59 µM]
Cc1nnc(NN)n(N)c1=O	11%	22µM*	32µM*	8%	·
Cc1ccc(NC(=O)c2ccc(COc3ccccc3Cl)o2)cc1	-2%	9%	-10%	·	4%[59 µM]
SMILES	BAZ2B inh	HP1b binding inh	JMJD2A Tudor	L3MBTL1 block	G9a block
CCOc1ccc(OCC)c(NC(=O)CCc2c(C)nc3c(c2C)c(=O)n(C)c(=O)n3C)c1	-18%	15%	-18%	·	9%[59 µM]
CC(C)OC(=O)c1cccc(NC(=O)Cn2nnc3sc4c(c3c2=O)CCCC4)c1	-21%	9%	-33%	·	?
CS/C(=N\S(=O)(=O)c1ccc(N)cc1)NS(=O)(=O)c1cccs1	-2%	14%	89µM*	5%	?
N#Cc1c(NC(=O)CSc2nnnn2C2CCCCC2)sc2c1CCCC2	-5%	11%	-14%	4%	5%
CCOC(=O)CN1C(=O)C2Cc3ccccc3CN2C1=S (stereo unspecified)	-20%	?	-12%	8%	20µM*
CCc1nn(CC(=O)NCc2ccc(OC)cc2OC)c(=O)c2cc3c(OC)cccc3n12	-1%	21%	-16%	·	12%[59 µM]
Cc1ccc(C)c(NC(=O)Cn2cc(C(=O)C3CCCCC3)c3ccccc32)c1	3%[57.1 µM]	32%	-3%	·	-4%[59 µM]
CCOc1ccc(-n2nc3ccc(NC(=O)c4ccc(C)cc4C)cc3n2)cc1	1%	27%	-18%	·	-6%[59 µM]
COc1cccc(/C=N/NC(=O)Cn2cnc3c2c(=O)n(C)c(=O)n3C)c1	1%	1%	56µM*	12%	·
CC(=O)Nc1ccc(S(=O)(=O)N2CCC(n3c(C)nc4cccnc43)CC2)cc1	-6%	15%	-12%	·	7%[59 µM]
Nc1ccc(C(=O)N2CCN(S(=O)(=O)c3ccc(Br)cc3)CC2)cc1[N+](=O)[O-]	-9%	-2%	?	-16%	45µM*
Cc1ccc2nc(/C(C#N)=C/c3cccc(Br)c3)[nH]c2c1	-27%	-13%	?	·	38%[59 µM]
O=C(COC(=O)/C=C/c1ccc([N+](=O)[O-])cc1)Nc1ccc2[nH]c(=O)[nH]c2c1	5%	9%	-14%	-3%	50µM*
COc1cccc2c1cc1c(=O)n(CC(=O)N3CCN(c4cccc(C(F)(F)F)c4)CC3)nc(C)n12	-3%	18%	-3%	·	0%[59 µM]
CCCCOC(=O)n1c(=O)oc2ccccc21	10%	29%	0%	·	7%[59 µM]
Cc1cc2c(s1)c1cnn(Cc3ccc(C(F)(F)F)cc3)c(=O)c1n2C	·	·	-7%	·	·
COc1ccc(C(=O)NNC2=NS(=O)(=O)c3ccccc32)cc1OC	?	24%	-4%	·	8%
COc1ccc2[nH]cc(CCNc3ccnc(-c4ccc(C(=O)N(C)C)cc4)n3)c2c1	·	·	·	·	-8%[0.501 µM]
Fc1ccc(-n2cc(-c3ccccc3)c3c(NC4CCCCC4)ncnc32)cc1	?	32%	-22%	·	-6%[59 µM]
CCn1c(SCC(=O)Nc2cc(C)on2)nnc1-c1cccc(C)c1	0%	20%	-12%	·	17%
Cc1nc2c(nnn2Cc2ccccc2Cl)c(=O)[nH]1	-5%	33%	3%	4%[2.29 µM]	0%[0.501 µM]
COc1cc(OC)cc(C(=O)N2CCN(Cc3ccccc3[N+](=O)[O-])CC2)c1	20µM*	?	-6%[11.4 µM]	-7%	7.9µM*
CCOc1ccc(N=C(/C(C(=O)C(=O)N2CCOCC2)=C(\O)c2ccccc2)c2ccccc2)cc1	-29%	13%	-17%	0%	50µM*
COCCCNC(=O)CN1C(=O)COc2ccc(S(=O)(=O)N3CCCC3)cc21	-4%	20%	-14%	·	3%[59 µM]
COc1cccc2c(SCC(=O)N/N=C/c3ccccc3)cc(C)nc12	2%	15%	-19%	9%	-16%
CCCCN(CCCC)S(=O)(=O)c1ccc(NC(=O)Cc2cccs2)cc1	?	-27%	45µM*	·	-36%[59 µM]

Screens: PubChem, National Center for Advancing Translational Sciences (NCATS)
